Test results from the supplement of paper PMC6555819.

Assays:
Test in all cases: PBM binding z-score (relative to random genomic background probes); higher = stronger binding; sequences stand for … in GC…GCGATTGACAGCGTAGAATGAAGG
[1] = tested on: FXR:RXRa (NR concentration 270 nM, RXRa partner concentration 90 nM)
How it was run: (§1)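 Binding buffer was PBS pH 7.4 with 2% milk, 0.02% Triton X-100, 1 mM DTT, 0.2 mg/mL BSA and 0.4 mg/ml salmon testes DNA. In it, ligand-free nuclear receptor dimers were incubated 1 h on custom Agilent 4×180K protein-binding microarrays carrying double-stranded probes. Antibodies against each partner (one per run) detected binding, and z-scores were calculated against random background probes after regression normalization of scanned fluorescence.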

[2] = tested on: LXRa:RXRa (NR concentration 270 nM, RXRa partner concentration 90 nM)
How it was run: as §1

[3] = tested on: LXRa homodimer (NR concentration 270 nM)
How it was run: as §1

[4] = tested on: LXRb:RXRa (NR concentration 270 nM, RXRa partner concentration 90 nM)
How it was run: as §1

[5] = tested on: LXRb homodimer (NR concentration 270 nM)
How it was run: as §1

[6] = tested on: PPARa:RXRa (NR concentration 270 nM, RXRa partner concentration 90 nM)
How it was run: as §1

[7] = tested on: PPARg:RXRa (NR concentration 180 nM, RXRa partner concentration 90 nM)
How it was run: as §1

[8] = tested on: PPARg:RXRa 270nM:90nM, anti-RXR (NR concentration 270 nM, RXRa partner concentration 90 nM)
How it was run: as §1

[9] = tested on: PPARg:RXRa 30nM:10nM, anti-RXR (NR concentration 30 nM, RXRa partner concentration 10 nM)
How it was run: as §1

[10] = tested on: PPARg:RXRa 90nM:30nM, anti-RXR (NR concentration 90 nM, RXRa partner concentration 30 nM)
How it was run: as §1

[11] = tested on: PPARg:RXRa DBDmut IVT, anti-RXR (DBD mutation: RXRa K156A/R161A, NR concentration 270 nM, RXRa partner concentration 90 nM)
How it was run: as §1

[12] = tested on: PPARg:RXRa IVT, anti-PPARg (NR concentration 270 nM, RXRa partner concentration 90 nM)
How it was run: as §1

[13] = tested on: PPARg DBDmut IVT, anti-PPARg (DBD mutation: PPARg1 K132A/R137A, NR concentration 270 nM)
How it was run: as §1

[14] = tested on: PPARg homodimer (NR concentration 180 nM)
How it was run: as §1

[15] = tested on: PXR:RXRa (NR concentration 270 nM, RXRa partner concentration 90 nM)
How it was run: as §1

[16] = tested on: PXR homodimer (NR concentration 270 nM)
How it was run: as §1

[17] = tested on: RARa:RXR (NR concentration 270 nM, RXRa partner concentration 90 nM)
How it was run: as §1

[18] = tested on: RARa homodimer (NR concentration 270 nM)
How it was run: as §1

[19] = tested on: RARb:RXRa (NR concentration 270 nM, RXRa partner concentration 90 nM)
How it was run: as §1

ATATGGAGGTTAGGGTCATTCAGAAAGTAGGGAA
PBM binding z-score [1]: 5.28 | PBM binding z-score [2]: 4.25 | PBM binding z-score [3]: 1.34 | PBM binding z-score [4]: 4.8 | PBM binding z-score [5]: 2.02 | PBM binding z-score [6]: 5.63 | PBM binding z-score [7]: 5.01 | PBM binding z-score [8]: 4.47 | PBM binding z-score [9]: 1.89 | PBM binding z-score [10]: 3.76 | PBM binding z-score [11]: 2.21 | PBM binding z-score [12]: 3.8 | PBM binding z-score [13]: 1.73 | PBM binding z-score [14]: 2.92 | PBM binding z-score [15]: 4.32 | PBM binding z-score [16]: 2.35 | PBM binding z-score [17]: 4.55 | PBM binding z-score [18]: 2.05 | PBM binding z-score [19]: 3.93

CCAACTAGGTCACCAGGACAGTGAAGAGGTTGGA
PBM binding z-score [1]: 4.24 | PBM binding z-score [2]: 2.6 | PBM binding z-score [3]: 0.434 | PBM binding z-score [4]: 1.91 | PBM binding z-score [5]: 0.121 | PBM binding z-score [6]: 4.66 | PBM binding z-score [7]: 8.3 | PBM binding z-score [8]: 6.53 | PBM binding z-score [9]: 3.83 | PBM binding z-score [10]: 6.09 | PBM binding z-score [11]: 7.98 | PBM binding z-score [12]: 8.26 | PBM binding z-score [13]: 1.95 | PBM binding z-score [14]: 2.72 | PBM binding z-score [15]: 1.52 | PBM binding z-score [16]: 0.124 | PBM binding z-score [17]: 2.69 | PBM binding z-score [18]: 1.44 | PBM binding z-score [19]: 4.36

CGAACTACGTCACCAGGACAGTGAAGAGGTTGGA
PBM binding z-score [1]: -0.0876 | PBM binding z-score [2]: -0.2 | PBM binding z-score [3]: -0.121 | PBM binding z-score [4]: -0.435 | PBM binding z-score [5]: -0.676 | PBM binding z-score [6]: -0.258 | PBM binding z-score [7]: 0.527 | PBM binding z-score [8]: -0.464 | PBM binding z-score [9]: 0.0797 | PBM binding z-score [10]: -0.46 | PBM binding z-score [11]: 0.112 | PBM binding z-score [12]: 0.232 | PBM binding z-score [13]: -0.216 | PBM binding z-score [14]: 0.245 | PBM binding z-score [15]: -0.245 | PBM binding z-score [16]: -0.301 | PBM binding z-score [17]: 0.0876 | PBM binding z-score [18]: -0.285 | PBM binding z-score [19]: -0.125

CGAACTAGGTCACCAGGACAGTAAAGAGGTTGGA
PBM binding z-score [1]: 4.28 | PBM binding z-score [2]: 2.44 | PBM binding z-score [3]: 0.233 | PBM binding z-score [4]: 1.93 | PBM binding z-score [5]: 0.13 | PBM binding z-score [6]: 5.1 | PBM binding z-score [7]: 9.15 | PBM binding z-score [8]: 7.03 | PBM binding z-score [9]: 4.73 | PBM binding z-score [10]: 6.51 | PBM binding z-score [11]: 8.12 | PBM binding z-score [12]: 8.87 | PBM binding z-score [13]: 5.2 | PBM binding z-score [14]: 2.63 | PBM binding z-score [15]: 1.66 | PBM binding z-score [16]: 0.231 | PBM binding z-score [17]: 2.62 | PBM binding z-score [18]: 0.29 | PBM binding z-score [19]: 4.12

ATATGTAGGATAGGGTCATTCAGAAAGTAGGGAA
PBM binding z-score [1]: 3.78 | PBM binding z-score [2]: 3.12 | PBM binding z-score [3]: 0.63 | PBM binding z-score [4]: 3.55 | PBM binding z-score [5]: 1.08 | PBM binding z-score [6]: 4.62 | PBM binding z-score [7]: 4.04 | PBM binding z-score [8]: 3.78 | PBM binding z-score [9]: 1.71 | PBM binding z-score [10]: 3.29 | PBM binding z-score [11]: 2.75 | PBM binding z-score [12]: 3.63 | PBM binding z-score [13]: 1.68 | PBM binding z-score [14]: 2.36 | PBM binding z-score [15]: 3.47 | PBM binding z-score [16]: 1.46 | PBM binding z-score [17]: 4.19 | PBM binding z-score [18]: 1.52 | PBM binding z-score [19]: 2.69

CGAACTAGGTCACTAGGACAGTGAAGAGGTTGGA
PBM binding z-score [1]: 2.63 | PBM binding z-score [2]: 1.57 | PBM binding z-score [3]: -0.199 | PBM binding z-score [4]: 0.869 | PBM binding z-score [5]: -0.496 | PBM binding z-score [6]: 4.78 | PBM binding z-score [7]: 8.29 | PBM binding z-score [8]: 6.68 | PBM binding z-score [9]: 3.9 | PBM binding z-score [10]: 6.28 | PBM binding z-score [11]: 7.81 | PBM binding z-score [12]: 8.81 | PBM binding z-score [13]: 2.32 | PBM binding z-score [14]: 1.48 | PBM binding z-score [15]: 0.625 | PBM binding z-score [16]: 0.00587 | PBM binding z-score [17]: 1.68 | PBM binding z-score [18]: 0.195 | PBM binding z-score [19]: 3.62

CGAACTAGGTCAAAGGACAGTTAAAGGCGACGTA
PBM binding z-score [1]: 4.01 | PBM binding z-score [2]: 2.69 | PBM binding z-score [3]: 0.333 | PBM binding z-score [4]: 1.95 | PBM binding z-score [5]: -0.158 | PBM binding z-score [6]: 5.58 | PBM binding z-score [7]: 10.5 | PBM binding z-score [8]: 8.8 | PBM binding z-score [9]: 7.97 | PBM binding z-score [10]: 9.57 | PBM binding z-score [11]: 7.76 | PBM binding z-score [12]: 8.44 | PBM binding z-score [13]: 1.12 | PBM binding z-score [14]: 2.07 | PBM binding z-score [15]: 1.32 | PBM binding z-score [16]: 0.165 | PBM binding z-score [17]: 2.42 | PBM binding z-score [18]: 0.332 | PBM binding z-score [19]: 4

ATATGTAAGTTAGGGTCATTCAGAAAGTAGGGAA
PBM binding z-score [1]: 4.8 | PBM binding z-score [2]: 4.5 | PBM binding z-score [3]: 1.55 | PBM binding z-score [4]: 4.13 | PBM binding z-score [5]: 1.31 | PBM binding z-score [6]: 4.91 | PBM binding z-score [7]: 2.88 | PBM binding z-score [8]: 3.41 | PBM binding z-score [9]: 1.15 | PBM binding z-score [10]: 2.64 | PBM binding z-score [11]: 1.38 | PBM binding z-score [12]: 2.41 | PBM binding z-score [13]: 1.73 | PBM binding z-score [14]: 2.2 | PBM binding z-score [15]: 4.63 | PBM binding z-score [16]: 1.59 | PBM binding z-score [17]: 5.07 | PBM binding z-score [18]: 1.77 | PBM binding z-score [19]: 3.23
